{"source": "PubChem BioAssay (NCI)", "note": "The panel holds about 83,000 compounds, 20% with a hit somewhere; the sample as a whole holds those more often.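 96-well plates, one dose, 48 hours. Percent growth reported; active if below 10.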 Unmarked numbers belong to inactive results. Active and inactive are the calls of the source.", "data": [{"test_system": "MDA-MB-468 breast", "experiment": "NCI-60 one-dose screen, 48 h (100 = growth as untreated, 0 = no growth, -100 = all killed)", "settings": "10 µM unless noted", "values": [{"smiles": "COc1cc(-c2nn(-c3ccc(NC(=O)NCCNS(=O)(=O)c4ccc(F)cc4)cc3)cc2-c2ccncc2)ccc1Cl", "growth": "-27% (active)"}, {"smiles": "Cc1nc2nc(SCC(=O)O)[nH]c2c(=O)[nH]1", "growth": "106%"}, {"smiles": "O=[N+]([O-])C1CC2C=CC1C2", "note": "(stereo not drawn)", "growth": "99.5%"}]}]}
